# High-throughput results (PubChem)
# A selection: hits, their analogues and other compounds. The true share with any hit is near 19%.
# IL-1B inflam inh: qHTS for Inhibitors of Inflammasome Signaling: IL-1-beta AlphaLISA Primary Screen; 360,000 tested, 4.7% active; activity change, % at 57.5 µM; THP-1 LPS/ATP IL-1B secretion, AlphaLISA, 16 h; stronger effect = lower value; in the data active means activity change below about -50%; inconclusive means mostly about -30% to -49%
#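 THP-1 cells pretreated 1 hr with compounds (up to 57.5 uM final), then stimulated with LPS (250 ng/mL final) plus ATP (1.25 mM final); secreted IL-1B measured by AlphaLISA after 16 hr, decreased signal indicating inhibition.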
# DT40 TDP1 CPT: qHTS for Inhibitors of human tyrosyl-DNA phosphodiesterase 1 (TDP1): qHTS in cells in presence of CPT; chicken DT40 Tdp1-/-;hTDP1 cells + 20 nM CPT, ATP luminescence, 48 h; Potency, µM (doses to about 46.2 µM), most hits filed as inhibitors; 420,000 tested, 12% active; AID 686979, 2013; further: nearly all actives have a fitted effect of over 55% in size
#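 Chicken DT40 Tdp1-/- cells stably complemented with human TDP1 were seeded at 400 cells/well in medium containing 20 nM camptothecin, exposed to pin-transferred compounds, and grown at 37 °C for at least 48 hr. Viability was read as ATP luminescence.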
# HT1080-NT tox: qHTS for induction of synthetic lethality in tumor cells producing 2HG: qHTS for the HT-1080-NT fibrosarcoma cell line | HT-1080-NT fibrosarcoma viability, CellTiter-Glo ATP luminescence, 48 h | Potency, µM (doses to about 46.1 µM), actives largely listed as cytotoxic | 360,000 tested, 1.6% active | AID 686970, 2013;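 further: NT is the 2HG producing partner of a matched IDH1 knockdown line; nearly all actives have a fitted effect of over 55% in size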
#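 Viability by CellTiter-Glo luminescence after 48 h compound exposure at 37C of HT-1080-NT cells (750/well, RPMI, 5% FBS). % activity scaled between DMSO wells and medium-only wells, then curve-fitted and categorized by curve class.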
# TDP1 cell noCPT: qHTS for Inhibitors of human tyrosyl-DNA phosphodiesterase 1 (TDP1): qHTS in cells in absence of CPT. DT40 Tdp1-/- hTDP1 cells, no CPT, ATP luminescence, 48 h. Potency, µM (doses to about 46.2 µM), usual class: inhibitors. 420,000 tested, 15% active; further: nearly all actives have a fitted effect of over 55% in size
#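 Growth of hTDP1-complemented DT40 Tdp1-knockout cells is measured by ATP luminescence after at least 48 hr compound exposure at 37 °C, with DMSO substituting for the 20 nM CPT used in the parallel screen.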
# HT1080 IDH1KD tx: qHTS for induction of synthetic lethality in tumor cells producing 2HG: qHTS for the HT-1080-IDH1KD cell line; 360,000 tested, 2% active; Potency, µM (top dose mostly 46.1 µM), hits mostly cytotoxic; HT-1080 IDH1 knockdown viability, ATP luminescence, 48 h
#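 Using the IDH1-knockdown HT-1080 line run in the same batch and compound series as the NT line, viability after 48 h at 37 °C was determined by CellTiter-Glo luminescence and expressed as % activity.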
# Hits are given with their value; n = inactive; u = inconclusive; x = no result shown. Unless noted, the call rests on the fitted dose curve; in most records, active means well fitted curve in the direction sought with a large enough effect; inconclusive means small, poorly fitted or top-dose-only effect, or another doubt; inactive means no such curve, though single readings can be large; an effect the other way counts as inactive or inconclusive.
SMILES,IL-1B inflam inh,DT40 TDP1 CPT,HT1080-NT tox,TDP1 cell noCPT,HT1080 IDH1KD tx
CNC(=S)N(Cc1ccc(Cl)cc1)Cc1cccs1,x,u,n,16.4µM,n
Cc1ccc(S(=O)(=O)N(C)C[C@@H]2OCCCC[C@@H](C)Oc3ccc(NS(=O)(=O)c4c(C)noc4C)cc3C(=O)N([C@H](C)CO)C[C@@H]2C)cc1,n,16µM,n,12µM,n
O=C(Nc1ccccc1F)c1ccc2c(c1)CCN2S(=O)(=O)c1ccccc1,-69,u,n,n,n
O=C(CN1CCN(C2CCCCC2)CC1)NCCC1=CCCCC1,n,u,n,n,n
Cc1ccc(S(=O)(=O)CNC(=S)c2cccc(Cl)c2)cc1,n,n,n,u,n
COc1ccccc1C1SCCN1S(=O)(=O)c1ccccc1 (stereo not drawn),n,u,n,u,n
COc1cc(NC(=O)c2cccs2)ccc1NC(=O)Cc1ccccc1,n,n,n,n,n
Cc1noc(C)c1S(=O)(=O)Nc1ccc2c(c1)C(=O)N([C@H](C)CO)C[C@@H](C)[C@@H](CN(C)Cc1ccc3c(c1)OCO3)O2,n,n,n,u,n
O=C(c1ccco1)N1CCC(c2nc3c(nnn3Cc3c(Cl)cccc3Cl)c(=O)[nH]2)CC1,n,n,n,u,n
NC(=O)CSc1ncnc2c1nnn2Cc1ccc(F)cc1,-96,n,n,u,u
COc1cccc(CN2CCN(Cc3cc(OC)c(OC)c(OC)c3)CC2)c1OC,n,u,n,u,n
CC(C)C[C@H]1CN([C@@H](Cc2ccccc2)CN2CCC[C@@H]2CN2C(=O)C(=O)NC[C@@H]2Cc2ccccc2)C(=O)C(=O)N1CCc1ccccc1,-67,16µM,u,16µM,u
Cc1noc(C)c1COC(=O)c1ccc2c(c1)OCO2,n,n,n,n,n
COc1ccccc1N1CCN(C(=O)c2ccccc2Oc2ccccc2)CC1,n,u,n,u,n
COc1ccc(-c2noc(-c3cc(-c4ccc(F)cc4)n[nH]3)n2)cc1,x,6.51µM,x,u,x
O=C(Nc1cccc(S(=O)(=O)N2CCCCC2)c1)[C@@H]1CCCN1S(=O)(=O)c1ccccc1C(F)(F)F,u,u,n,23µM,n
CN(C(=O)COC(=O)C1=COCCO1)c1c(N)n(Cc2ccccc2)c(=O)[nH]c1=O,n,n,n,n,n
COc1cccc(Cn2c3ccc(NC(=O)Cc4cc(OC)ccc4OC)cc3c(=O)n2C)c1,-78,12µM,u,21µM,u
O=C(/C=C/c1cccs1)c1ccc(N2CCOCC2)cc1,-69,u,n,u,n
CN(CC(=O)Nc1ccc(Cl)c(C(F)(F)F)c1)C(=O)/C=C/c1cccs1,n,u,n,23.1µM,n
CSCCC(NC(N)=O)C(=O)N(C)CC(=O)Nc1cc(C)ccc1C (stereo not drawn),n,n,n,n,n
O=C1CCC[C@@H]2C[C@@]3(C[C@@H]4CCN1[C@H]24)Nc1ccccc1NC3=NC1CCCCC1,x,n,x,n,x
Cc1cccc(C(=O)Nc2nc3nc(-c4ccccc4)cc(=O)n3[nH]2)c1,x,n,x,n,x
CCc1ccccc1NC(=O)c1ccc(-n2c(C)ccc2C)cc1,-83,u,u,u,u
Cc1ccc(NC(=O)CSC2=Nc3ccccc3C3CC=NN23)c(C)c1 (stereo not drawn),n,20.6µM,n,20.6µM,n
Cc1cc(Cl)ccc1NC(=O)CN1CCC(C(O)(c2ccccc2)c2ccccc2)CC1,-61,u,u,u,u
C/C(N)=C(/C#N)C(=O)COC(=O)c1ccc(NC(N)=O)cc1,n,n,n,n,u
O=[N+]([O-])c1ccc(/C=C2\C=C(C(O)c3ccc([N+](=O)[O-])cc3)c3ccccc32)cc1 (stereo not drawn),x,6.31µM,x,4.47µM,x
Cc1sc(N)c(C(=O)c2ccccc2)c1C,n,u,n,u,n
